Test results as given in PubChem BioAssay.
Activity calls are given as the source filed them. No rule for the calls is given here.

experiment: Brca1-Bard1 BiLC signal decrease – luminescence, single concentration, counter-screen for Mdm2/MdmX interaction inhibitor project, confirmation (AID 504668); details: Brca1/Bard1 bimolecular luciferase complementation counterscreen, at 8 µM, active compounds read high

**Q.** Which inhibition does the source give for `O=c1c2ccccc2nc(/C=C/c2cc(Br)ccc2O)n1CCCO` here?
**A.** 26.6% (active)

**Q.** Which inhibition does the source give for `CC(NC(=O)CN(c1cccc(C(F)(F)F)c1)S(=O)(=O)c1ccc(Cl)c([N+](=O)[O-])c1)c1ccccc1` (stereo not given) here?
**A.** 35.1% (active)

**Q.** With `Cc1cccc(Cn2nc(C(C)(C)C)cc2C(=O)Nc2ccc(F)cc2)c1` as the molecule, how does the inhibition read?
**A.** 31.2% (active)

**Q.** Which inhibition does the source give for `CCOC(=O)CSC1=NC(=O)/C(=C/c2ccc(OC)cc2)S1` here?
**A.** 32.1% (active)

**Q.** Which inhibition does the source give for `O=C(N/N=C(\Cc1ncc[nH]1)c1ccccc1)c1cccnc1` here?
**A.** 33.1% (active)

**Q.** For `CCOc1ccc(-c2nnc(SCC(=O)Nc3ccc4c(c3)c3ccccc3n4CC)n2N)cc1`, which inhibition is on record?
**A.** 23.1% (active)

**Q.** For `N#C/C(=N/Nc1ccc(OC(F)(F)F)cc1)C(N)=S`, which inhibition is on record?
**A.** 35% (active)

**Q.** With `CCc1ccc(C(O)(CC(C)C)C(CN2CCOCC2)c2ccccc2)cc1` (stereo not given) as the molecule, how does the inhibition read?
**A.** 27.2% (active)

**Q.** Which inhibition does the source give for `Cn1ccc2cc(-c3ccc4ncnc(NCc5cccs5)c4c3)ccc21` here?
**A.** 25% (active)

**Q.** For `Cc1ccc(CNC(=O)c2ccc3c(=O)c(O)c(-c4ccc(C)cc4)[nH]c3c2)cc1`, which inhibition is on record?
**A.** 29% (active)

**Q.** Which inhibition does the source give for `Cc1nnsc1C(=O)N/N=C/c1ccc2ccccc2c1O` here?
**A.** 30.1% (active)

**Q.** Which inhibition does the source give for `O=C(CCl)N1CCN2C(=O)c3ccccc3C12c1ccc(Cl)cc1` (stereo not given) here?
**A.** 28.5% (active)

**Q.** For `O=c1cc(CSc2ccc(Cl)cc2)nc(-c2ccccn2)[nH]1`, which inhibition is on record?
**A.** 30.5% (active)

**Q.** With `COc1ccc(/C=c2/sc3n(c2=O)C(c2ccccc2OC)C2=C(N=3)c3ccccc3CC2)cc1O` (stereo not given) as the molecule, how does the inhibition read?
**A.** 29.6% (active)

**Q.** With `Cc1ccc2c(C)nc(Nc3nc(CSc4nc5ccccc5[nH]4)cc(=O)[nH]3)nc2c1` as the molecule, how does the inhibition read?
**A.** 32.5% (active)
